Assay outcomes from PubChem BioAssay.
Sampled rows, rich in hits. Any-hit rate of the full collection: about 4.5%.
Mdm2 MdmX PPI – disrupts the human Mdm2-MdmX interaction | O15151+Q00987 | SaOS-2 split-luciferase Mdm2/MdmX complementation, luminescence | inhibition, % at 8 µM | hit rate 3% among 330,000 | AID 485346;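 active = inhibition of at least 50% at 8 µM in the primary screen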
Target sequence (O15151 whole entry, looked up): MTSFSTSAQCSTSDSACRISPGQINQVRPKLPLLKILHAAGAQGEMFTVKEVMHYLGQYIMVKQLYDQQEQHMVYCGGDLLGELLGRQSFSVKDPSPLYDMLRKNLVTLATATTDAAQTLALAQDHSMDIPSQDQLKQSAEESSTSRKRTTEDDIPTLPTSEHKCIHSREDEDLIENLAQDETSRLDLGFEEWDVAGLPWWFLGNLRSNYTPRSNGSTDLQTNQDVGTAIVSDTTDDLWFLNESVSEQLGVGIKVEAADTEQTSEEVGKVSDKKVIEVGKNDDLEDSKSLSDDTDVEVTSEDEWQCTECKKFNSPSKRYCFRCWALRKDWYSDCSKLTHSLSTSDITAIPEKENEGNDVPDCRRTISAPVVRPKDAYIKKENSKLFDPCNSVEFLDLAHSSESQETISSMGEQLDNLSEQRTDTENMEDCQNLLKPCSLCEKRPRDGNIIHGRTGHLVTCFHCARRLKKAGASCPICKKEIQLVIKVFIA
Target sequence (Q00987 whole entry, looked up): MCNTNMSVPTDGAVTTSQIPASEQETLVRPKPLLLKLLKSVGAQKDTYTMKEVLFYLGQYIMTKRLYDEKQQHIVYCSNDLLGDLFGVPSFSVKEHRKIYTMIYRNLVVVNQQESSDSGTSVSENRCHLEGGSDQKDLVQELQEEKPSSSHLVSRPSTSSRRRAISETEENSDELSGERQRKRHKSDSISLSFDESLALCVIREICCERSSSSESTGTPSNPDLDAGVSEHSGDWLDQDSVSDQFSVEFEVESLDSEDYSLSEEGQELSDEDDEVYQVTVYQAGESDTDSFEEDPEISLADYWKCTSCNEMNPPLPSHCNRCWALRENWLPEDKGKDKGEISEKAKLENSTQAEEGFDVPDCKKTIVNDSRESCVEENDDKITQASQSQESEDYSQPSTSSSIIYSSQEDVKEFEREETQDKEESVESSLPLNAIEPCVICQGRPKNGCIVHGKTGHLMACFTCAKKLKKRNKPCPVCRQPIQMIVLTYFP
Jurkat NFkB inh – lowers PMA/ionomycin-induced NF-kB signal in Jurkat cells; hit rate 0.53% among 330,000; PMA/ionomycin-induced NF-kB luciferase reporter, luminescence; inhibition, % at 4 µM; in the data active = inhibition above about 50%
CSC inhib – blocks cancer stem cells; cancer stem cell-like cells viability, luminescence; hit rate 1.1% among 300,000; inhibition, % at 7.5 µM; in the data active = inhibition above about 75%; inconclusive = no clear call, values can overlap the other calls; tested in HMLE shEcad cells
Beta cell apopt – blocks beta cell apoptosis; INS-1E cytokine-induced death, ATP luminescence, 48 h; percent of positive-control rescue, neutral wells zero; protection from apoptosis, % (concentration not given with the values); AID 435005; hit rate 0.8% among 300,000;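 active = Every replicate reaches about 75%, or at least half do and their mean reaches it too, limit read from the data; inconclusive = At least half of replicates reach the limit but their mean does not; inactive = Under half of replicates reach the limit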;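 note: higher means more ATP so stronger rescue from cytokine killing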
Gli-Sufu block – blocks Gli-Sufu signaling in a luciferase reporter | Sufu-KO-LIGHT fibroblasts, Gli luciferase reporter luminescence | hit rate 0.74% among 340,000 | inhibition, % at 5 µM;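 active = inhibition above about 55%, limit read from the data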
697 NFkB inh – inhibitors of the PMA/ionomycin-induced NF-kB reporter in 697 B cells; 697 B-cell NF-kB luciferase reporter, 16 h; inhibition, % at 4 µM; hit rate 0.33% among 330,000; AID 435022; in the data active = inhibition above about 35%
Mdm2 MdmX conf – confirmation of human Mdm2/MdmX interaction inhibitors; hit rate 55% among 10,000; shares compounds with Mdm2 MdmX PPI; inhibition, % at 8 µM; Mdm2-MdmX binding, luminescent assay; in the data active = inhibition above about 40%
FLuc counter – full-length luciferase inhibition in Mdm2/MdmX counter-screen; shares compounds with Mdm2 MdmX PPI; inhibition, % at 8 µM; AID 504607; SaOS-2 full-length luciferase counterscreen, luminescence; hit rate 77% among 6,200;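 active = mean inhibition at 8 µM reaching about 37%, which flags the compound as non-specific, limit read from the data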;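 note: p53-null SaOS-2 cells with luciferase driven by a doxycycline-inducible promoter; compound on cells about two nights before reading with doxycycline added after day one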
A number is an active result; - = inactive; ? = inconclusive; . = not tested or not shown.

SMILES	Mdm2 MdmX PPI	Jurkat NFkB inh	CSC inhib	Beta cell apopt	Gli-Sufu block	697 NFkB inh	Mdm2 MdmX conf	FLuc counter
Cc1cc(SCC(=O)c2ccc(O)c(O)c2)n2nc(C)c(-c3ccccc3)c2n1	52	-	119	-	-	-	57	54
O=C([O-])c1ccccc1-[n+]1c(-c2ccccc2)cc(-c2ccccc2)cc1-c1ccccc1	-	-	-	-	-	-	.	.
C=CCOc1cccc(C(=O)/C=C2/C(=O)Nc3ccccc32)c1	85.6	-	-	-	-	-	-	.
CC1=CC(C)(C)N(C(=O)CN2C(=O)c3ccccc3C2=O)c2ccccc21	-	-	-	-	-	-	.	.
CC(C)CN1CCC(=O)N([C@H](COc2ccccc2)c2ccccc2)CC1	-	-	-	-	-	-	.	.
Cc1cccc(-n2cnc3c(c2=O)c2nc4ccccc4nc2n3Cc2ccco2)c1	54	-	-	-	-	-	-	.
O=C(c1ccc(Cl)cc1)C(CN1CCCCC1)c1ccccc1 (stereo not drawn)	94.2	-	94.9	91.3	-	-	55.0	42.4
COc1ccc(N2CCN(CCNC(=O)c3ccc4c(c3)[nH]c(=S)n3c5ccccc5nc43)CC2)cc1	87	-	-	-	-	-	76	55
Cc1cccc(NC(=O)c2cc(-c3ccc(C)c(C)c3O)n[nH]2)c1	53.4	-	-	-	-	-	-	.
O=C(NC1(Cc2ccccc2)CCN(CCCc2ccccc2)C1=O)c1ccccc1 (stereo not drawn)	63.9	-	-	111.3	-	-	54.0	40.0
Cc1ccc(S(=O)(=O)CCc2nnc(NC(=O)CCl)s2)cc1C	75	-	-	-	-	-	-	.
C/C(=N/NC(=O)c1ccc2c(c1)OCO2)c1ccc(Br)s1	-	-	-	-	-	-	.	.
Cc1ccc(S(=O)(=O)c2c(N)n(-c3ccccc3)c3nc4ccccc4nc23)cc1	-	-	-	-	-	-	.	.
COc1cc(/C=C/c2ccc3cccc(OC)c3n2)c(O)c([N+](=O)[O-])c1	-	-	-	-	-	-	.	.
Cc1cc(C)c(C(=O)/C=C/c2cccc3ccccc23)c(=O)[nH]1	88	-	-	-	-	-	94	58
COCC(C)NCc1ccc(OC)c(Br)c1 (stereo not drawn)	-	-	-	-	-	-	.	.
CSc1sc(C(=O)NCC2CC2)cc1S(=O)(=O)C(C)C	-	-	-	-	-	-	.	.
CCOC(=O)N1C2=NC(C(=O)OC)=C(C(=O)OC)[C@@H]3N(C)c4ccc(OC)cc4[C@]23C[C@H]1C(=O)OC	-	-	-	-	-	-	.	.
Cc1cc(C)n2nc(SCc3nnc(SCc4ccccc4Cl)s3)nc2n1	-	-	.	.	-	-	.	.
CC(=O)c1ccc(Nc2cc(C)nc3ccc(C)cc23)cc1	51	-	.	-	-	-	-	90
CC(C)OCCCNC(=O)c1ccc2c(c1)NC(=O)c1ccccc1S2	-	-	-	-	-	-	.	.
CCOc1ccc(-c2cc(CCCC(=O)Nc3cc(OC)ccc3OC)no2)cc1	-	-	-	-	-	-	.	.
C[C@]12C(=O)N(c3ccc(C(F)(F)F)cc3)C(=O)N1[C@@H]1c3ccccc3OC[C@@H]1[C@H]2c1ccccc1	50	-	-	-	-	-	50	74
Cc1ccc(NC(=O)c2ccccc2OCc2ccc([N+](=O)[O-])cc2)nc1	76	-	-	-	-	-	60	92
CCCC[C@@H](CNC)NC[C@H](Cc1ccc(O)cc1)NCCc1ccc(OCC)cc1	97.5	-	-	-	-	-	52.0	73.5
SMILES	Mdm2 MdmX PPI	Jurkat NFkB inh	CSC inhib	Beta cell apopt	Gli-Sufu block	697 NFkB inh	Mdm2 MdmX conf	FLuc counter
CCCCCCn1c(COc2ccccc2F)nnc1SCC(=O)NC1CCS(=O)(=O)C1 (stereo not drawn)	.	.	.	.	-	.	.	.
O=C(CCCN1C(=O)/C(=C\c2ccccc2)SC1=S)Nc1ccc(O)cc1	99	-	-	-	-	-	100	-
C=CCN1c2ccccc2[C@]23C[C@@H](C(=O)OC)N(C(=O)c4ccc(Br)cc4)C2=NC(C(=O)OC)=C(C(=O)OC)[C@H]13	95.8	-	-	-	-	-	68.3	52.6
CCc1ccc(N=c2c([N+](=O)[O-])nn(-c3ccc4c(c3)OCCO4)n2O)cc1	-	-	.	-	-	-	.	.
COc1cccc(-c2ccc3ncnc(NCc4cccnc4)c3c2)c1	69	-	.	-	-	-	48	-
O=C(NC(NCC1CCCO1)C(Cl)(Cl)Cl)c1cccc2ccccc12 (stereo not drawn)	55	-	-	-	-	-	-	.
COc1ccc(NC(=O)Cn2nnc(C(=O)Nc3ccc(F)c(Cl)c3)c2N)cc1	58.6	-	-	-	-	-	-	83.0
CCOC(=O)CNC(=O)C1(NC(=O)CNC(=O)OCc2ccccc2)CCCC1	.	.	.	.	-	.	.	.
COc1ccccc1-c1ccc(Nc2ccc(C(=O)N3CCOCC3)cc2)nn1	-	-	-	-	-	-	.	.
CCCCC(CC)CNC(=O)CN1C(=O)NC2(CCc3ccccc32)C1=O (stereo not drawn)	-	-	-	-	-	-	.	.
Oc1c(N=NC(=S)Nc2ccccc2F)c2ccccc2n1Cc1cccc(Cl)c1	58.6	-	-	-	-	-	-	.
O=C(Nc1ccc(OC(F)(F)F)cc1)Nc1cccnc1	-	-	-	-	-	-	.	.
CCOc1ccccc1N1CC(C(=O)N(C)Cc2cccnc2)CC1=O (stereo not drawn)	-	-	-	-	-	-	.	.
CC(=O)NC12CC3CC(C1)CC(C(=O)N1CCN(c4ncccn4)CC1)(C3)C2	-	-	-	-	-	-	.	.
CCN1CCN(c2nc3ccccc3nc2C(C#N)C(=O)OC2CCCCC2)CC1 (stereo not drawn)	.	.	.	.	-	.	.	.
Cc1cc(C)c(O)c(-c2cc(C(=O)Nc3ccc(S(=O)(=O)N4CCOCC4)cc3)[nH]n2)c1	69	-	88	.	-	-	43	40
COc1cccc(-c2ccc(-c3noc(-c4ccccc4F)n3)c(OC)n2)c1	-	-	-	-	-	-	.	.
Oc1c(Br)cc(/C=N/Nc2ccc(Cl)nn2)cc1Br	-	-	-	-	-	-	.	.
CC(C)c1onc(C(=O)N2CCN(C(c3ccccc3)c3ccccc3)CC2)c1[N+](=O)[O-]	74	-	-	-	-	-	94	64
CC(C)Cn1c(/C=N/Nc2nc3ccccc3[nH]2)nc2ccccc21	.	.	.	.	-	.	.	.
COc1ccc(-c2nc(NC(=O)C3CCN(c4nc5ccccc5o4)CC3)sc2C)cc1	51.3	-	-	-	-	-	-	.
COc1ccc(Nc2nc(-c3cccs3)nc3ccccc23)cc1S(=O)(=O)N1CCOCC1	85.5	-	-	-	-	-	82.4	57.2
